# Results as given in PubChem BioAssay (EPA / NIEHS).
# The source made the active and inactive calls. How the source made its calls: active means hit-call score of the fitted dose curve at least 0.9, where 1 is the maximum; inactive means score below 0.9.
# Tests used:
# Details in all cases: mRNA level, 48 h; actives raise or lower the signal
# [1] = read-out: Lipoprotein lipase (LPL), LPL (gene 4023); assay: LTEA_HepaRG_LPL: Life Technologies and Expression Analysis (LTEA) Assay for Lipoprotein lipase (LPL) using HepaRG (AID 2283515)
# Method in brief: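 Differentiated human HepaRG cells in serum-free induction medium were exposed in duplicate for 48 h to eight half-log concentrations (top 100 uM) in 0.5% DMSO. LPL mRNA was quantified by TaqMan qRT-PCR, normalized to ACTB, GAPDH and POLR2A.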
# [2] = read-out: MicroRNA 122 (MIR122), gene 406906; assay: LTEA_HepaRG_MIR122: Life Technologies and Expression Analysis (LTEA) Assay for MicroRNA 122 (MIR122) using HepaRG (AID 2283516); further: the transcript read is the microRNA miR-122
# Method in brief: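 HepaRG plated 48 h, switched to serum-free induction medium, then treated in duplicate for 48 h (100 uM top, half-log steps, 0.5% DMSO vehicle). RNA isolated, qRT-PCR performed, concentration-response fitted both directions relative to DMSO.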
# [3] = read-out: matrix metalloproteinase-10 (MMP10), MMP10 (gene 4319); assay: LTEA_HepaRG_MMP10: Life Technologies and Expression Analysis (LTEA) Assay for matrix metalloproteinase-10 (MMP10) using HepaRG (AID 2283517)
# Method in brief: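 HepaRG, collagen I, ~100,000 cells/well; serum-free induction medium; 48 h exposure, duplicate, 8-pt half-log to 100 uM, 0.5% DMSO. Readout: TaqMan qRT-PCR, normalized to ACTB/GAPDH/POLR2A; bidirectional fit vs DMSO.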
# MYC, MYC (gene 4609) = assay: LTEA_HepaRG_MYC: Life Technologies and Expression Analysis (LTEA) Assay for MYC using HepaRG (AID 2283518)
# Method in brief: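 Differentiated HepaRG cells exposed 48 h in serum-free induction medium to 8 concentrations (top 100 uM, half-log steps; 0.5% DMSO), duplicate. MYC mRNA measured by Fluidigm qRT-PCR, normalized to ACTB, GAPDH, POLR2A; bidirectional fit versus DMSO.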
# [4] = read-out: matrix metalloproteinase-3 (MMP3), MMP3 (gene 4314); assay: LTEA_HepaRG_MMP3: Life Technologies and Expression Analysis (LTEA) Assay for matrix metalloproteinase-3 (MMP3) using HepaRG (AID 2283519)
# Method in brief: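 Differentiated human HepaRG cells, plated 48 h on collagen I, were exposed in duplicate for 48 h in serum-free induction medium to eight half-log concentrations up to 100 uM in 0.5% DMSO. MMP3 mRNA was quantified by TaqMan qRT-PCR, normalised to ACTB, GAPDH and POLR2A.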
# [5] = read-out: Paternally Expressed 10 (PEG10), PEG10 (gene 23089); assay: LTEA_HepaRG_PEG10: Life Technologies and Expression Analysis (LTEA) Assay for Paternally Expressed 10 (PEG10) using HepaRG (AID 2283520)
# Method in brief: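 HepaRG, 48 h post-plating → serum-free induction medium → 48 h chemical exposure (duplicate, 8-pt, max 100 uM, half-log, 0.5% DMSO) → lysis in RLT → TaqMan qRT-PCR for PEG10, ACTB/GAPDH/POLR2A normalisation.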
# [6] = read-out: Protein phosphatase 2A (PPP2R4), PTPA (gene 5524); assay: LTEA_HepaRG_PPP2R4: Life Technologies and Expression Analysis (LTEA) Assay for Protein phosphatase 2A (PPP2R4) using HepaRG (AID 2283522)
# Method in brief: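 Readout is PPP2R4 transcript level by microfluidic qRT-PCR after 48 h chemical treatment of human HepaRG liver cells. Concentrations spanned 100 uM downward in half-log steps; gain or loss of signal was fitted relative to DMSO.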
# [7] = read-out: Phosphatase and tensin (PTEN), PTEN (gene 5728); assay: LTEA_HepaRG_PTEN: Life Technologies and Expression Analysis (LTEA) Assay for Phosphatase and tensin (PTEN) using HepaRG (AID 2283523)
# Method in brief: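 Differentiated human HepaRG cells, plated 48 h then switched to serum-free induction medium, were exposed in duplicate for 48 h to eight half-log concentrations up to 100 uM in 0.5% DMSO. PTEN mRNA measured by TaqMan qRT-PCR, normalized to ACTB/GAPDH/POLR2A, bidirectional fit versus DMSO.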
# [8] = read-out: solute carrier (SLC22A1), SLC22A1 (gene 6580); assay: LTEA_HepaRG_SLC22A1: Life Technologies and Expression Analysis (LTEA) Assay for solute carrier (SLC22A1) using HepaRG (AID 2283524)
# Method in brief: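 Human HepaRG cells were plated 48 h, switched to serum-free induction medium, then exposed in duplicate for 48 h to 8-point half-log series from 100 uM in 0.5% DMSO. SLC22A1 mRNA measured by qRT-PCR, normalized to ACTB/GAPDH/POLR2A, fitted bidirectionally versus DMSO.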
# [9] = read-out: Pyruvate Dehydrogenase Kinase 4 (PDK4), PDK4 (gene 5166); assay: LTEA_HepaRG_PDK4: Life Technologies and Expression Analysis (LTEA) Assay for Pyruvate Dehydrogenase Kinase 4 (PDK4) using HepaRG (AID 2283525)
# Method in brief: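 Differentiated human HepaRG cells, pre-cultured 48 h, were exposed in duplicate for 48 h in serum-free induction medium to eight half-log concentrations up to 100 uM in 0.5% DMSO. PDK4 mRNA was quantified by qRT-PCR, normalized to ACTB, GAPDH and POLR2A, bidirectional fitting versus DMSO.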
# [10] = read-out: NAD(P)H dehydrogenase [quinone] 1 (NQO1), NQO1 (gene 1728); assay: LTEA_HepaRG_NQO1: Life Technologies and Expression Analysis (LTEA) Assay for NAD(P)H dehydrogenase [quinone] 1 (NQO1) using HepaRG (AID 2283526)
# Method in brief: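 HepaRG, 48 h post-plating → serum-free induction medium → test chemical 48 h (duplicate, 100 uM top, half-log x8, 0.5% DMSO) → RNA isolation → qRT-PCR, ACTB/GAPDH/POLR2A normalization; bidirectional curve fit vs DMSO baseline.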
# [11] = read-out: Nuclear factor erythroid 2-related factor 2 (Homo sapiens) (UniProt Q16236); assay: LTEA_HepaRG_NFE2L2: Life Technologies and Expression Analysis (LTEA) Assay for Nuclear factor erythroid 2-related factor 2 (NFE2L2) Transcription Factor using HepaRG (AID 2283527);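 on outcome: TaqMan qRT-PCR transcript level normalised to ACTB GAPDH and POLR2A housekeeping genes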
# Method in brief: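 Differentiated human HepaRG cells in serum-free induction medium were exposed for 48 h to eight concentrations (top 100 uM, half-log dilutions, 0.5% DMSO), in duplicate. NFE2L2 mRNA was quantified by TaqMan qRT-PCR, normalized to ACTB, GAPDH and POLR2A, with bidirectional fitting versus DMSO.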
# [12] = read-out: succinate dehydrogenase complex iron sulfur subunit B (SDHB), SDHB (gene 6390); assay: LTEA_HepaRG_SDHB: Life Technologies and Expression Analysis (LTEA) Assay for succinate dehydrogenase complex iron sulfur subunit B (SDHB) using HepaRG (AID 2283528)
# Method in brief: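 HepaRG cells (~100,000/well, plated 48 h) exposed in duplicate for 48 h in serum-free induction medium to 8-point half-log series from 100 uM in 0.5% DMSO; mRNA by qRT-PCR normalised to ACTB, GAPDH, POLR2A; bidirectional fit versus DMSO.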
# [13] = read-out: Signal transducer and activator of transcription 3 (Homo sapiens) (UniProt P40763); assay: LTEA_HepaRG_STAT3: Life Technologies and Expression Analysis (LTEA) Assay for Signal transducer and activator of transcription (STAT3) using HepaRG (AID 2283529)
# Method in brief: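 Differentiated human HepaRG cells in serum-free induction medium were exposed in duplicate for 48 h to eight half-log concentrations up to 100 uM in 0.5% DMSO. STAT3 mRNA was quantified by TaqMan qRT-PCR, normalized to ACTB, GAPDH and POLR2A, and fitted bidirectionally against DMSO.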
# [14] = read-out: solute carrier (SLCO1B1), SLCO1B1 (gene 10599); assay: LTEA_HepaRG_SLCO1B1: Life Technologies and Expression Analysis (LTEA) Assay for solute carrier (SLCO1B1) using HepaRG (AID 2283530)
# Method in brief: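 Differentiated human HepaRG cells were exposed for 48 h in serum-free induction medium to eight half-log concentrations, top 100 uM, in 0.5% DMSO. SLCO1B1 mRNA was measured by qRT-PCR, normalized to ACTB, GAPDH and POLR2A, and fitted bidirectionally against DMSO.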
# [15] = read-out: Transforming Growth Factor (TGFA), TGFA (gene 7039); assay: LTEA_HepaRG_TGFA: Life Technologies and Expression Analysis (LTEA) Assay for Transforming Growth Factor (TGFA) using HepaRG (AID 2283532)
# Method in brief: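 Differentiated human HepaRG cells, plated 48 h then switched to serum-free induction medium, were exposed in duplicate for 48 h to 8-point half-log series from 100 uM in 0.5% DMSO. TGFA mRNA measured by qRT-PCR, normalized to ACTB/GAPDH/POLR2A, bidirectional fit versus DMSO.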
# [16] = read-out: Transforming Growth Factor (TGFB1), TGFB1 (gene 7040); assay: LTEA_HepaRG_TGFB1: Life Technologies and Expression Analysis (LTEA) Assay for Transforming Growth Factor (TGFB1) Transporter using HepaRG (AID 2283533)
# Method in brief: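 Differentiated HepaRG cells exposed 48 hr in serum-free induction medium to eight half-log concentrations up to 100 uM (0.5% DMSO), duplicate; TGFB1 mRNA by TaqMan qRT-PCR normalised to ACTB, GAPDH, POLR2A; bidirectional fit against DMSO.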
# TIMP1, TIMP1 (gene 7076) = assay: LTEA_HepaRG_TIMP1: Life Technologies and Expression Analysis (LTEA) Assay for TIMP1 using HepaRG (AID 2283534);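 on outcome: TaqMan qRT-PCR signal normalized to ACTB GAPDH and POLR2A housekeeping genes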
# Method in brief: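 Differentiated HepaRG cells exposed 48 h in serum-free induction medium, duplicates, eight half-log concentrations from 100 uM in 0.5% DMSO. TIMP1 mRNA by qRT-PCR normalized to ACTB, GAPDH, POLR2A; bidirectional fitting against DMSO.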
# [17] = read-out: Nuclear factor NF-kappa-B p105 subunit (Homo sapiens) (UniProt P19838); assay: LTEA_HepaRG_NFKB1: Life Technologies and Expression Analysis (LTEA) Assay for Nuclear Factor Kappa B Subunit 1 (NFKB1) using HepaRG (AID 2283521);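 further: TaqMan qRT-PCR transcript normalised to ACTB GAPDH and POLR2A housekeeping genes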
# Method in brief: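 Differentiated human HepaRG cells in serum-free induction medium with 0.5% DMSO were exposed for 48 h to eight half-log concentrations, top 100 uM, in duplicate. NFKB1 mRNA measured by Fluidigm TaqMan qRT-PCR, normalised to ACTB, GAPDH and POLR2A; bidirectional fit versus DMSO.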
# [18] = read-out: sulfotransferase 2A1 (SULT2A1), SULT2A1 (gene 6822); assay: LTEA_HepaRG_SULT2A1: Life Technologies and Expression Analysis (LTEA) Assay for sulfotransferase 2A1 (SULT2A1) using HepaRG (AID 2283531)
# Method in brief: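 HepaRG human liver cells, 48 h exposure in serum-free induction medium to 8 half-log concentrations topping at 100 µM (0.5% DMSO), duplicate wells. SULT2A1 mRNA measured by TaqMan qRT-PCR, normalized to ACTB/GAPDH/POLR2A; bidirectional fit against DMSO.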
# Nuclear factor erythroid 2-related factor 2 (Homo sapiens), sequence (Q16236 whole entry, looked up): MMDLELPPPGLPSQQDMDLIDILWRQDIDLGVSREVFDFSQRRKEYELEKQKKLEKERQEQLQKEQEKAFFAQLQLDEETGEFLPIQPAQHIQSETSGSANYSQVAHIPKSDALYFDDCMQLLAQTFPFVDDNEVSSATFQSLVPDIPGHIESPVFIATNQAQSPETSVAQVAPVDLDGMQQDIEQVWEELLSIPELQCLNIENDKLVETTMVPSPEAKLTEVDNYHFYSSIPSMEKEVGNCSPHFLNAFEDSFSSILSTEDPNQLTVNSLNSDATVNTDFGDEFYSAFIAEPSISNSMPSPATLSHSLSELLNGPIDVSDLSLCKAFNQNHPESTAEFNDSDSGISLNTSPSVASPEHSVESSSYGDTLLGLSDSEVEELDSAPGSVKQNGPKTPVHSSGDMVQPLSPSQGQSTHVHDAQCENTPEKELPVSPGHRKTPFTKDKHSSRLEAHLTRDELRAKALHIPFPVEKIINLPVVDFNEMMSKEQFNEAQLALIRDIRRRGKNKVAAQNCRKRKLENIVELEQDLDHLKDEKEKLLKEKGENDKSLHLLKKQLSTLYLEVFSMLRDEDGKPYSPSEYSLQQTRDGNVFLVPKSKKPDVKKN
# Signal transducer and activator of transcription 3 (Homo sapiens), sequence (P40763 whole entry, looked up): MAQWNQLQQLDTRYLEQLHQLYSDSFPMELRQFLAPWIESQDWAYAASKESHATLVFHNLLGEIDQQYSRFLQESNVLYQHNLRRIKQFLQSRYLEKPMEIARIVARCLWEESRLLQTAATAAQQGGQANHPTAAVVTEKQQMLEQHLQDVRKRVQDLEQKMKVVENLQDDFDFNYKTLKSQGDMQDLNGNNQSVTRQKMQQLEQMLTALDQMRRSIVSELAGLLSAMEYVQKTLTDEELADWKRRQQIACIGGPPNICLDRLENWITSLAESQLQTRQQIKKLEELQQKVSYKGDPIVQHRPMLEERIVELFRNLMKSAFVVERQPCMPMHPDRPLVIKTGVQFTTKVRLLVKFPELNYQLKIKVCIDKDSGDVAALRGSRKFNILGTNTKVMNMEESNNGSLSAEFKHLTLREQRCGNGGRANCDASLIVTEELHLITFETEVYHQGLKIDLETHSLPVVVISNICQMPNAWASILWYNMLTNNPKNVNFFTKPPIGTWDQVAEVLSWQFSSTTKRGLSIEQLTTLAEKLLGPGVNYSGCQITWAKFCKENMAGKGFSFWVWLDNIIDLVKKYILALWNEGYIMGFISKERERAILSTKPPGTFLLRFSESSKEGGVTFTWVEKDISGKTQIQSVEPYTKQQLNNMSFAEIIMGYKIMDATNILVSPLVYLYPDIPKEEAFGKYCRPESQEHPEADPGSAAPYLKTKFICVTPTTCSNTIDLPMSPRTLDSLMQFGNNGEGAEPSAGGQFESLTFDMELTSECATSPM
# Nuclear factor NF-kappa-B p105 subunit (Homo sapiens), sequence (P19838 whole entry, looked up): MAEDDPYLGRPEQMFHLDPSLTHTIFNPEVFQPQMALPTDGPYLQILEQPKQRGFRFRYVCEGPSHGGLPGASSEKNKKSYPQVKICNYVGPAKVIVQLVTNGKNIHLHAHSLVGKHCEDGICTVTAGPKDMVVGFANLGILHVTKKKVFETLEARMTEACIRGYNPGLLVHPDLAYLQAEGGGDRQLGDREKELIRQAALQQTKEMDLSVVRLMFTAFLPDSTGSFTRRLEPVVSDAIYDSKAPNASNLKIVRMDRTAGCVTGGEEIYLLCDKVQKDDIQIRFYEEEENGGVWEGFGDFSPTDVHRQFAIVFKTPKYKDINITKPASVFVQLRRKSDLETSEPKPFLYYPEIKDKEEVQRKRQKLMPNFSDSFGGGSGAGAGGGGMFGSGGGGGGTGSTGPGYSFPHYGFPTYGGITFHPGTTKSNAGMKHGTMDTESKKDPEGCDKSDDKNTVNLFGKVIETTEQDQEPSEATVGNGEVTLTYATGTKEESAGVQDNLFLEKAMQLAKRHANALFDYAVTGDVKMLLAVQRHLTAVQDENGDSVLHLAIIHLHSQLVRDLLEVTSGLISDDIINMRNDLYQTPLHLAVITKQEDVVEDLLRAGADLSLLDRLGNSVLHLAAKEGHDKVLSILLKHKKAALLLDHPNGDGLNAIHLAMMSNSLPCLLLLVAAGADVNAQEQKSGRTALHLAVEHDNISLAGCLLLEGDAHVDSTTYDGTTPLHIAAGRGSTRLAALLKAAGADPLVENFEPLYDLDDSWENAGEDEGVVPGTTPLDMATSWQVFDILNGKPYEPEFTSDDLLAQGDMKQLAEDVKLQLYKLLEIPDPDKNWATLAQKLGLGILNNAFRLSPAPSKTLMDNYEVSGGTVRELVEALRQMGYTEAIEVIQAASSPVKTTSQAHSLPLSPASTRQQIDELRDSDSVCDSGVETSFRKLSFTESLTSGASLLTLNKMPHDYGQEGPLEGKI
smiles,measurement,setting,value
CC/C(=C(/CC)c1ccc(O)cc1)c1ccc(O)cc1,AC50,[1],83.9 µM (active)
same,outcome,[2],inactive
same,AC50,[3],86.9 µM (active)
same,outcome,"MYC, MYC (gene 4609)",inactive
same,outcome,[4],inactive
same,AC50,[5],67.1 µM (active)
same,AC50,[6],85.4 µM (active)
same,AC50,[7],93.8 µM (active)
same,AC50,[8],75.7 µM (active)
same,AC50,[9],80.1 µM (active)
same,outcome,[10],inactive
same,AC50,[11],89.9 µM (active)
same,AC50,[12],50 µM (active)
same,AC50,[13],90.8 µM (active)
same,outcome,[14],inactive
same,AC50,[15],81.3 µM (active)
same,AC50,[16],90.8 µM (active)
same,outcome,"TIMP1, TIMP1 (gene 7076)",inactive
CC(=O)N1CCN(c2ccc(OC[C@H]3CO[C@](Cn4ccnc4)(c4ccc(Cl)cc4Cl)O3)cc2)CC1,AC50,[1],86.3 µM (active)
same,AC50,[2],13.3 µM (active)
same,AC50,[3],16.7 µM (active)
same,AC50,"MYC, MYC (gene 4609)",15.4 µM (active)
same,AC50,[4],24 µM (active)
same,AC50,[5],42.5 µM (active)
same,outcome,[17],inactive
same,AC50,[6],76.6 µM (active)
same,AC50,[7],78.8 µM (active)
same,AC50,[8],13.3 µM (active)
same,AC50,[9],11 µM (active)
same,outcome,[10],inactive
same,AC50,[11],12 µM (active)
same,AC50,[12],30.8 µM (active)
same,AC50,[13],35 µM (active)
same,AC50,[14],22.8 µM (active)
same,AC50,[15],12.1 µM (active)
same,AC50,[16],90.9 µM (active)
same,AC50,"TIMP1, TIMP1 (gene 7076)",83.1 µM (active)
Cc1ncc(CO)c(CO)c1O,outcome,[1],inactive
same,outcome,[2],inactive
same,outcome,[3],inactive
same,outcome,"MYC, MYC (gene 4609)",inactive
same,outcome,[4],inactive
same,outcome,[5],inactive
same,outcome,[6],inactive
same,outcome,[7],inactive
same,outcome,[8],inactive
same,outcome,[9],inactive
same,outcome,[10],inactive
same,outcome,[11],inactive
same,outcome,[12],inactive
same,outcome,[13],inactive
same,outcome,[14],inactive
same,outcome,[18],inactive
same,outcome,[15],inactive
same,outcome,[16],inactive
same,outcome,"TIMP1, TIMP1 (gene 7076)",inactive
